Records with an inconclusive call do not appear. Values without a mark were called inactive. Activity calls are given as the source filed them. Calls follow the shape of the dose curve; as a rule, active = well fitted curve in the direction sought with a large enough effect; inconclusive = small, poorly fitted or top-dose-only effect, or another doubt; inactive = no such curve, though single readings can be large; an effect the other way counts as inactive or inconclusive.

Results on 7 compounds are retold here after PubChem BioAssay (NCATS).

One assay relates to MKL-1. Nature of the assay: qHTS assay to identify novel small-molecules to repurpose for Merkel cell carcinoma treatment (AID 1296009). Also: nearly all actives have a fitted effect of over 60% in size. Also: potency is read from the fitted curve at half-maximal effect. The settings on record: MCC and control cell lines, CellTiter-Glo viability, 72 h; series mostly up to 46 µM. The gist of the method: (§1)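 Cell viability measured by CellTiter-Glo following 72 hr compound treatment at 37 degree celsius, with NPC and MIPE libraries tested in 8- and 11-point concentration series.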

In a further assay the test system is MKL-2. The description is as above. The settings on record: MCC and control cell lines, CellTiter-Glo viability, 72 h; series mostly up to 46 µM. The gist of the method:
as §1

In another assay the test system is UISO. Described as above. The note with it: MCC and control cell lines, CellTiter-Glo viability, 72 h; series mostly up to 46 µM. In short, it runs like this: as §1
In a further assay the test system is WaGa. Described as above. The settings on record: MCC and control cell lines, CellTiter-Glo viability, 72 h; series mostly up to 46 µM. In short, it runs like this:
as §1

A further assay deals with CAOV3. Nature of the assay: Primary qHTS to identify gynecologic anti-cancer compounds using libraries of approved drugs and bioactive compounds (AID 1345084). Also: nearly all actives have a fitted effect of over 55% in size. Also: potency is read from the fitted curve at half-maximal effect. The settings on record: Gynecologic cancer cell panel viability, ATPlite luminescence, 48 h; series mostly up to 57.5 µM. In short, it runs like this:
(§2)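 In this quantitative HTS, cell killing is estimated from loss of ATP-dependent luciferase light. Cells see five compound concentrations over a 48 h exposure.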

For another assay, the system named is CASKI. The description is as above. The settings on record: Gynecologic cancer cell panel viability, ATPlite luminescence, 48 h; series mostly up to 57.5 µM. The gist of the method: as §2
In the next assay the test system is Es-2. Described as above. The note with it: Gynecologic cancer cell panel viability, ATPlite luminescence, 48 h; series mostly up to 57.5 µM. In short, it runs like this: as §2
A further assay relates to HeLa. The assay is described as above. The note with it: Gynecologic cancer cell panel viability, ATPlite luminescence, 48 h; series mostly up to 57.5 µM. In short, it runs like this:
as §2

A further assay has as its system Hek293T. Described as above. The note with it: Gynecologic cancer cell panel viability, ATPlite luminescence, 48 h, control line for the selectivity index; series mostly up to 57.5 µM. The gist of the method:
as §2

The next assay has as its system OV90. Described as above. The note with it: Gynecologic cancer cell panel viability, ATPlite luminescence, 48 h; series mostly up to 57.5 µM. In short, it runs like this: as §2
Another assay concerns PA-1. The description is as above. The note with it: Gynecologic cancer cell panel viability, ATPlite luminescence, 48 h; series mostly up to 57.5 µM. In short, it runs like this: as §2
Another assay relates to SKOV3. The description is as above. The note with it: Gynecologic cancer cell panel viability, ATPlite luminescence, 48 h; series mostly up to 57.5 µM. The gist of the method: as §2
For another assay, the system named is Tov-21-G. The assay is described as above. The note with it: Gynecologic cancer cell panel viability, ATPlite luminescence, 48 h; series mostly up to 57.5 µM. The gist of the method: as §2
The test system of the next assay is C33A. Described as above. The note with it: Gynecologic cancer cell panel viability, ATPlite luminescence, 48 h; series mostly up to 57.5 µM. In short, it runs like this:
as §2

Another assay deals with JEG-3. The assay is described as above. The note with it: Gynecologic cancer cell panel viability, ATPlite luminescence, 48 h; series mostly up to 57.5 µM. The gist of the method: as §2
The test system of another assay is Tov112D. Described as above. The settings on record: Gynecologic cancer cell panel viability, ATPlite luminescence, 48 h; series mostly up to 57.5 µM. In short, it runs like this: as §2
Assay [1] in a line: Drug repurposing screens with cells derived from glioblastoma tumor samples (AID 1345199). Also: nearly all actives have a fitted effect of over 40% in size. The settings on record: GBM patient neurospheres viability, ATP luminescence, 48 h. In short, it runs like this: (§3)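 Primary testing used CD133+ neurospheres from four GBM patients, seven concentrations, 48 h exposure and ATP-based viability; confirmation added three slower-growing patient lines.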

The test system of the next assay is astro. The description is as above. The settings on record: viability, ATP luminescence, 48 h; series mostly up to 45.9 µM. The gist of the method:
as §3

Setting [2] is: at 45.9 µM (top of the series), tumour line B.
The mark [3] stands for this setting: at 45.9 µM (top of the series), tumour line D.
Setting [4] is: at 46.1 µM (top of the series), tumour line C.
Where [5] appears, read: at 46 µM (top of the series), tumour line A.
% is scaled to controls: 0 for no effect and ±100 for the full control effect.

As to `COc1ccc(-c2cc3c(C)nc(N)nc3n(C3CCC(OCCO)CC3)c2=O)cn1` (stereo unspecified), the Potency with MKL-1 was 4180 nM (active); in the assay with MKL-2, 166 nM (active); with UISO it was 166 nM (active); in the assay with WaGa, 2090 nM (active); in the assay with CAOV3, 1000 nM (active); with CASKI, 1410 nM (active). The Potency is 2510 nM (active) in the assay with Es-2; 7940 nM (active) with HeLa; 1410 nM (active) in the assay on Hek293T; 2000 nM (active) with OV90; 2510 nM (active) with PA-1; 1260 nM (active) with SKOV3. Besides, the Potency in the assay on Tov-21-G is 6310 nM (active).

`Cc1c(Cn2c(C)nc3c(C(=O)O)cc(N4CCOCC4)cc32)cccc1C(F)(F)F`: the Potency result in the assay on MKL-1, in the assay with MKL-2, in the assay with UISO, in the assay on WaGa, in the assay with C33A and in the assay with CAOV3 was “inactive” in each case. In addition, the Potency entry in the assay with CASKI, with Es-2, with HeLa, in the assay with Hek293T, in the assay on JEG-3 and in the assay on OV90 was “inactive” in each case. For the same compound, the Potency result in the assay on PA-1, in the assay on SKOV3, in the assay on Tov-21-G and with Tov112D was “inactive” in each case.

`CC(=O)SC[C@@H](C)C(=O)N1CCC[C@H]1C(=O)N[C@@H](Cc1ccccc1)C(=O)O`: the Potency entry in the assay with MKL-1, with MKL-2, with UISO, with WaGa, in the assay with C33A and with CAOV3 was “inactive” throughout. The Potency result in the assay on CASKI, with Es-2, in the assay on HeLa, in the assay on Hek293T, with JEG-3 and in the assay with OV90 was “inactive” each time. In addition, the Potency result in the assay on PA-1, in the assay with Tov-21-G, in the assay on Tov112D and in the assay on astro was “inactive” each time. Also, the activity, negative = cell killing was -6.65% in assay [1] (setting [2]), 2.25% in assay [1] (setting [3]) and -6.2% in assay [1] (setting [4]).

`CCn1cc(-c2ccnc3[nH]c(-c4cccc(CN(C)C)c4)cc23)c(-c2ccc(NC(=O)N(C)C)cc2)n1`: the Potency is 37.2 nM (active) in the assay on MKL-1, 8330 nM (active) with MKL-2, 13200 nM (active) with UISO and 46.9 nM (active) in the assay on WaGa. In addition, the Potency entry in the assay on C33A, with CAOV3 and in the assay on Hek293T was “inactive” throughout.

As to `CC1(C)O[C@@H]2C[C@@H]3[C@H]4C[C@@H](F)C5=CC(=O)C=C[C@]5(C)[C@@]4(F)[C@@H](O)C[C@]3(C)[C@]2(C(=O)CO)O1`, the Potency entry with MKL-1, in the assay with MKL-2, in the assay with UISO, in the assay on WaGa and with astro was “inactive” in each case. Further, the activity, negative = cell killing is -7.89% in assay [1] (setting [2]), -1.99% in [1] (setting [3]), -7.12% in assay [1] (setting [5]) and 2.95% in assay [1] (setting [4]).

In the case of `CC=CC1=C(C(=O)O)N2C(=O)[C@H](NC(=O)[C@H](N)c3ccc(O)cc3)[C@@H]2SC1`, the Potency entry with MKL-1, with MKL-2, in the assay with UISO, with WaGa and in the assay with astro was “inactive” in each case. The activity, negative = cell killing in [1] (setting [2]) was -15%; in assay [1] (setting [3]), -0.836%; in assay [1] (setting [5]), -26.1%; in [1] (setting [4]), -17.4%.

Take `CC1(C)CCC(c2ccc(Cl)cc2)=C(CN2CCN(c3ccc(C(=O)NS(=O)(=O)c4ccc(N[C@H](CCN5CCOCC5)CSc5ccccc5)c(S(=O)(=O)C(F)(F)F)c4)cc3)CC2)C1`: the Potency in the assay with MKL-1 was 418 nM (active); with MKL-2, 264 nM (active); with WaGa, 118 nM (active); with CAOV3, 12600 nM (active); with CASKI, 14100 nM (active). In addition, the Potency result in the assay on UISO, in the assay on Es-2 and in the assay with Tov-21-G was “inactive” in each case.
